The results in this text go back to the supplement of paper PMC10941209.

The term cell viability denotes a per cent measure of how many cells are alive, often set against a control.

For this assay, the system named is HFF. Briefly: cell viability relative to DMSO control; higher = less cytotoxic. The note with it: 1 µM; 72 h. The method, then:
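Single-dose cytotoxicity screen of the MMV Pandemic Response Box at 1 uM on human foreskin fibroblasts (HFF), 72 h at 37 C. Viability measured by MTT (OD 550 nm) and normalised to the DMSO control (% survival).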
For the compound `O=C(CC1Sc2ncnn2C1=O)Nc1ccc(Br)cc1` (stereo not given), the cell viability came out at 59.7%.

On to `CCc1cc(Nc2cc(=O)n(CCN3CCN(C(=O)c4ccccc4)CC3)c(=O)[nH]2)ccc1C`, for which the cell viability was determined as 68.7%.

Compound `[N-]=[N+]=N[C@H]1C[C@H](n2ccc(=O)[nH]c2=O)O[C@@H]1CO` had a cell viability of 69.1%.

With `Cc1cc(CCCOc2c(C)cc(-c3noc(C(F)(F)F)n3)cc2C)on1`, the cell viability stood at 65.5%.

In the case of `CCC[C@H](NC(=O)[C@@H]1[C@H]2CCC[C@H]2CN1C(=O)[C@@H](NC(=O)[C@@H](NC(=O)c1cnccn1)C1CCCCC1)C(C)(C)C)C(=O)C(=O)NC1CC1`, the cell viability came to 61.8%.

Turning to `CO/N=C(\C(=O)N[C@@H]1C(=O)N2C(C(=O)OCOC(=O)C(C)(C)C)=C(/C=C\c3scnc3C)CS[C@H]12)c1csc(N)n1`, the cell viability is 66%.

In turn, `COc1cc(NCc2ccc3nc(N)nc(N)c3c2C)cc(OC)c1OC` returned a cell viability of 63.7%.

In the case of `Nc1nc(-c2ccccc2)nc2[nH]nc(Nc3ccc(C(F)(F)F)cc3)c12`, the cell viability was 64.3%.

For `Cc1c(F)cccc1NC(=O)Nc1ccc(Cl)c(S(=O)(=O)[C@H]2CCCNC2)c1O`, the cell viability stood at 60.8%.

Regarding `Cc1ccc(S(=O)(=O)Nc2cccc3cccnc23)cc1`, the cell viability came to 84.2%.

Turning to `O=C(N[C@H](CCS)C(=O)N[C@H](Cc1ccccc1)C(=O)O)c1cc2ccccc2[nH]1`, the cell viability worked out at 67.6%.

In turn, `O=S(=O)(Nc1cccc2cccnc12)c1ccccc1` yielded a cell viability of 64.1%.

`CC(=O)N1c2ccccc2NC2=C(C(=O)CC(C)(C)C2)C1c1ccc(OCc2ccccc2)cc1` (stereo not given): the cell viability was 70.4%.

Consider `Cc1c[nH]c(=O)nc1NCc1ccccc1`, for which the cell viability turned out to be 66.7%.

As to `Cc1onc(-c2ccccc2Cl)c1C(=O)N[C@@H]1C(=O)N2[C@@H]1SC(C)(C)[C@@H]2C(=O)O`, the cell viability worked out at 69%.

`Oc1ccc2[nH]c(-c3ccccc3)nc2c1` came in with a cell viability of 69.2%.

Take `O=C(Nc1ccccc1C(=O)O)c1cccc(Oc2ccccc2)c1`: the cell viability stood at 67.4%.

Compound `COc1c(F)c(F)cc2c(=O)c(C(=O)O)cn(C3CC3)c12` yielded a cell viability of 69.4%.

`CCNC(=O)Nc1cc2c(-c3ccnc(C)c3)ccc(CNC(=O)OC)c2cn1` registered a cell viability of 62.7%.

`O=C(NNC(=S)Nc1ccc(Cl)cc1)c1ccncc1` gave a cell viability of 64.2%.

In turn, `CN(C)CCNC(=O)c1cccc2cccnc12` yielded a cell viability of 61.2%.

The compound `C[C@@H](NC(=O)c1ccccc1-c1ccccc1)B(O)O` displayed a cell viability of 59.6%.

On to `C/C(=N\NC(=O)C1CC1c1ccccc1)c1ccc(NC(=O)c2ccco2)cc1` (stereo not given), for which the cell viability was 60%.

In turn, `CCOC(=O)N[C@@H]1CC[C@@H]2[C@@H](C1)C[C@H]1C(=O)O[C@H](C)[C@H]1[C@H]2/C=C/c1ccc(-c2cccc(F)c2)cn1` displayed a cell viability of 55.3%.

`Cc1nc2ccc(Oc3ccccc3)cc2c2c1CCN2CCc1ccccc1` returned a cell viability of 76.7%.

Compound `N#C/C(=C1/SC[C@H](c2ccc(Cl)cc2Cl)S1)n1ccnc1` displayed a cell viability of 74.7%.

Turning to `CCCCc1ccc(S(=O)(=O)Nc2cc(C)on2)cc1`, the cell viability is 63.3%.

In the case of `CC(C)CCN1C(=O)C(C2=NS(=O)(=O)c3cc(NS(C)(=O)=O)ccc3N2)=C(O)[C@@H]2[C@H]3CC[C@H](C3)[C@@H]21`, the cell viability worked out at 67.8%.

On to `CCc1nc2ccccn2c1C(=O)NCc1ccccc1`, for which the cell viability was determined as 66.8%.

Compound `CC(=O)NC[C@H]1CN(c2ccc(N3CCSCC3)c(F)c2)C(=O)O1` gave a cell viability of 67.2%.

The compound `CC[N+]1(C/C2=C/CCCCCC2)CCC(NC(=O)C2c3cc(Cl)ccc3Oc3ccc(Cl)cc32)CC1` (stereo not given) yielded a cell viability of 65.6%.

`Cc1ncc([N+](=O)[O-])n1CC(C)O` (stereo not given) gave a cell viability of 68.8%.

Regarding `CCc1cc(O)c(Oc2cccnc2N)cc1F`, the cell viability was 65.5%.

The compound `Nc1cc(-c2nc3ccccc3[nH]2)n[nH]c1=O` returned a cell viability of 67.1%.

In turn, `C[C@H]1CC[C@@]2(O)C(C)(C)[C@@H]3CC[C@@]2(C)[C@H]1C3` registered a cell viability of 65.2%.

Turning to `NC(=O)c1ccc(I)c([N+](=O)[O-])c1`, the cell viability amounted to 71.1%.

For `O=C(c1cc(O)nc2ccccc12)N1CCN(c2ccccc2)CC1`, the cell viability was found to be 67%.

As to `CCc1c(O)nc2ccc(F)cc2c1OCC1CCC1`, the cell viability is 56.8%.

`Nc1nc(O)c2ncn([C@@H]3O[C@H](CO)[C@@H](O)[C@H]3F)c2n1` showed a cell viability of 68.9%.

For `NC(=O)c1c(N)sc2c1CCCCC2`, the cell viability came to 74.1%.
